The record followed here is the supplement of paper PMC9262897, “Low-cost anti-mycobacterial drug discovery using engineered E. coli” (Nature Communications, 2022).

Where a name gives a salt, the structure may show the parent alone. ± gives the standard deviation of the averaged measurements.

This assay relates to E. coli TESEC Mtb Alr. In words: growth (OD600 after 10 h); higher = more growth (less inhibition). The note with it: compound 0.1 mM. The protocol:
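TESEC Mtb Alr E. coli, or the Alr+ wild-type control, in 384-well plates with Prestwick library compounds at 0.1 mM and 1% DMSO, across arabinose induction levels of 1E3 to 1E7 nM. Growth is read as OD600 after 10 h at 37 °C in triplicate biological replicates.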

The mark [1] stands for this setting: arabinose 1000 nM, raw OD600 reference: median of DMSO wells 0.294, cell-free background 0.041.
[2] abbreviates: arabinose 10000 nM, raw OD600 reference: median of DMSO wells 0.264, cell-free background 0.041.
[3] abbreviates: arabinose 100000 nM, raw OD600 reference: median of DMSO wells 0.201, cell-free background 0.041.
Where [4] appears, read: arabinose 1000000 nM, raw OD600 reference: median of DMSO wells 0.193, cell-free background 0.041.
Setting [5] is: arabinose 10000000 nM, raw OD600 reference: median of DMSO wells 0.146, cell-free background 0.041.

Take `CN1C[C@H](CNC(=O)OCc2ccccc2)C[C@@H]2c3cccc4c3c(cn4C)C[C@H]21` [Metergoline]: the growth by setting is: under setting [1], 0.0429 ± 0.0039; under setting [2], 0.04017 ± 0.00032; under setting [3], 0.0428 ± 0.00093; under setting [4], 0.0401 ± 0.00017; under setting [5], 0.0432 ± 0.0024.

Take `C[CH2][Hg][S]c1ccccc1C(=O)[O-].[Na+]` [Thimerosal]: the growth by setting is: under setting [1], 0.162 ± 0.018; under setting [2], 0.117 ± 0.01; under setting [3], 0.0992 ± 0.0084; under setting [4], 0.04637 ± 0.00025; under setting [5], 0.0615 ± 0.0003.

`COc1ccc(Cc2nccc3cc(OC)c(OC)cc23)cc1OC` [Papaverine hydrochloride]: the growth was found to be 0.199 ± 0.0045 under setting [1]; 0.215 ± 0.0047 under setting [2]; 0.141 ± 0.0019 under setting [3]; 0.087 ± 0.0015 under setting [4]; 0.133 ± 0.0021 under setting [5].

As to `CCC(COC(=O)c1cc(OC)c(OC)c(OC)c1)(c1ccccc1)N(C)C` (stereo not given) [Trimebutine], the growth came out at 0.142 ± 0.012 under setting [1]; 0.151 ± 0.011 under setting [2]; 0.116 ± 0.0031 under setting [3]; 0.0716 ± 0.0024 under setting [4]; 0.101 ± 0.015 under setting [5].

Turning to `C[C@]12COC(=O)C[C@@H]1CC[C@@H]1[C@@H]2CC[C@@]2(C)[C@H]1CC[C@]2(C)O` [Oxandrolone], the growth under setting [1] came to 0.189 ± 0.0087; the growth under setting [2] amounted to 0.232 ± 0.0096; the growth under setting [3] came out at 0.126 ± 0.0067; the growth under setting [4] came out at 0.105 ± 0.005; the growth under setting [5] came to 0.12 ± 0.0015.

Consider `N[C@@H]1C[C@H]1c1ccccc1` [Tranylcypromine hydrochloride], for which the growth stood at 0.285 ± 0.018 under setting [1]; 0.28 ± 0.0083 under setting [2]; 0.203 ± 0.02 under setting [3]; 0.19 ± 0.0048 under setting [4]; 0.141 ± 0.0022 under setting [5].

In the case of `Fc1ccc(C(OCCN2CCN(CCCc3ccccc3)CC2)c2ccc(F)cc2)cc1`, the growth amounted to 0.04027 ± 0.00025 under setting [1]; 0.0453 ± 0.00061 under setting [2]; 0.0419 ± 0.0013 under setting [3]; 0.045 ± 0.00035 under setting [4]; 0.0435 ± 0.00049 under setting [5].

In the case of `CC(C)C[C@H]1C(=O)N2CCC[C@H]2[C@]2(O)O[C@](NC(=O)[C@@H]3C=C4c5cccc6[nH]c(Br)c(c56)C[C@H]4N(C)C3)(C(C)C)C(=O)N12` [Bromocryptine mesylate], the growth runs as follows: under setting [1], 0.112 ± 0.058; under setting [2], 0.108 ± 0.0015; under setting [3], 0.187 ± 0.12; under setting [4], 0.0887 ± 0.025; under setting [5], 0.191 ± 0.013.
